# Measurements taken from the OligoGym collection.
# Target: FTL
# Test: pooled miR-30 sensor sort-seq; sequence = guide strand
# Details: shRNA
# Also: reference of the scale not given here.
row,Sequence,sensor-assay potency score (higher = more potent)
1,TTGCATCTTCAGGAGACGCTCG,-0.127
2,TACCCCACTCATCTTCAGCTGG,-0.815
3,TTCTCCTCGGCCAATTCGCGGA,-1.13
4,TTCACTTCCTCATCTAGGAAGT,-0.832
5,TTGATAAGCTTCACTTCCTCAT,-0.312
6,ATCTAGGAAGTGAGTCTCCAGG,-1.73
7,TTGATGTCCTGGAAGAGAGCGC,-0.331
8,TTCGAAGAGATACTCGCCCAGC,-0.73
9,TTCAGCTGGCTTCTTGATGTCC,-0.855
10,TCGCGGTCGAAATAGAAGCCCA,-1.25
11,TTGACCAGGCTGTTGACGGCTG,-0.48
12,TTCCAGAGCCACATCATCGCGG,-0.592
13,TTTTTCTCCAGGGCCATGGCAG,-1.05
14,TTTTACCCCACTCATCTTCAGC,-1.2
15,TGATAAGCTTCACTTCCTCATC,-1.37
16,TCCAGAGCCACATCATCGCGGT,-0.991
17,TTCAGGAGACGCTCGTAGCCCT,-0.927
18,TTTCGAAGAGATACTCGCCCAG,-0.301
19,TAAGCTTCACTTCCTCATCTAG,-0.516
20,TTTGCATCTTCAGGAGACGCTC,-0.792
21,TAGGAAGTGAGTCTCCAGGAAG,-1.72
22,TCTTGATAAGCTTCACTTCCTC,-0.871
23,ATGAAGATCCAAAAGGGCCTGG,-0.154
